Screens deposited in PubChem BioAssay by The Scripps Research Institute Molecular Screening Center.
Only some compounds are listed: those with a hit (about 2.9% of all), similar ones and a draw of the others.
ADAM17 inh – inhibitors of human ADAM17; P78536; recombinant ADAM17, EDANS/DABCYL FRET peptide cleavage; inhibition, % at 6.95 µM; actives 0.83% (n = 370,000); AID 720648;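 active means inhibition above the mean of compounds lying between control limits plus 3 SD, set per campaign, cut at about 8.5% in these data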;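 further: 0% = DMSO-only wells as the low control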
PLC-gamma1 inh – inhibitors of human phospholipase C gamma1; P19174; purified PLC-gamma1, fluorogenic substrate, fluorescence; inhibition, % at 12.2 µM; actives 0.84% (n = 370,000); AID 720700; in the data active means inhibition above about 9.5%
proKLK7 act – activates the human kallikrein-7 zymogen. actives 0.9% (n = 370,000). AID 652039. purified proKLK7, EDANS-DABCYL substrate fluorescence; 100% is mature enzyme control, 0% vehicle. activation, % at 7 µM. P49862;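 active means activation above the mean of all tested compounds plus 3 SD, computed per campaign excluding outliers beyond control limits, cut at about 13% in these data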
Target sequence (P49862 whole entry, looked up): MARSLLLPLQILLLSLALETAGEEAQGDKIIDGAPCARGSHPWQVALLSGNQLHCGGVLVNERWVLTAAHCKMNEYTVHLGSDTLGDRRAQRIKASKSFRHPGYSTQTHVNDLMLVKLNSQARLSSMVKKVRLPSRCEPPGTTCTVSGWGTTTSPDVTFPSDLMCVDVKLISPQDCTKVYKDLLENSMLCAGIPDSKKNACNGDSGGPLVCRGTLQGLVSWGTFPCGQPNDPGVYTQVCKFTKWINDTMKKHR
ADAM10 inh – inhibits human ADAM10; O14672; recombinant ADAM10, EDANS/DABCYL FRET peptide cleavage, 3 h; inhibition, % at 7 µM; actives 0.62% (n = 370,000); AID 720582;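 active means inhibition above a per-campaign cutoff equal to the mean of compounds falling between control-based bounds plus 3 SD, cut at about 20% in these data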;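 further: 0% = DMSO wells while the 100% control is not disclosed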
PLC-beta3 inh – blocks human PLC-beta3 enzyme activity. Q01970. Purified PLC-beta3, fluorogenic substrate, fluorescence. inhibition, % at 12.2 µM. actives 0.18% (n = 370,000);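 further: 0% = median of compound wells on plate and 100% = full blocker control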
PLCgamma1 ctr – counter-screen for PLC-beta3 inhibitors: inhibitors of human PLC-gamma1. shares compounds with PLC-gamma1 inh. purified PLC-gamma1, fluorogenic substrate, fluorescence. inhibition, % at 12.3 µM. actives 3.1% (n = 3,300); in the data active means inhibition above about 9.5%
PLCb3 confirm – confirmation of human PLC-beta3 inhibitors; shares compounds with PLC-gamma1 inh; purified PLC-beta3, fluorogenic substrate fluorescence; inhibition, % at 12.3 µM; actives 1% (n = 3,300)
The depositor's hits bear a star; . = no result given. Unless noted, no stated cut-off is given here; in the data, active means inhibition above about 11%; inactive means the rest.

SMILES | ADAM17 inh | PLC-gamma1 inh | proKLK7 act | ADAM10 inh | PLC-beta3 inh | PLCgamma1 ctr | PLCb3 confirm
CCN1CCC2(CC1)NC(CO)(CO)CO2 | 3 | 11* | 0 | 6 | 0 | -3 | -1
NC(=O)OCCCc1ccccc1 | -5 | 11* | 0 | 0 | 0 | -7 | -2
O=C1NCN(c2ccccc2)C12CCN(C(c1cccc3ccccc13)c1nnnn1C1CCCCC1)CC2 (stereo not given) | 8 | 12* | 1 | 4 | 3 | -1 | -3
CCOC(=O)c1c(C)n(Cc2ccc3c(c2)OCO3)c2ccc(O)cc12 | 8 | 3 | 1 | 16 | -3 | . | .
COc1ccc(CC(=O)N(CCN(C)C)CC2CCCN(Cc3ccccc3F)C2)cc1 (stereo not given) | 8 | 13* | 1 | 6 | -1 | -1 | -2
CC(Cl)(Cl)/C(=N/P(=S)(N1CCOCC1)N1CCOCC1)N1CCOCC1 | 1 | 4 | 1 | 4 | -7 | . | .
C[N+]1=C(N)NC2=C3CCCCC3ONC2C1 (stereo not given) | -4 | -5 | . | -12 | -5 | . | .
CCCC(=O)N1c2ccc(Cl)cc2C(c2ccccc2)=NCC1C(=O)NC(C)(C)C (stereo not given) | 1 | -3 | 0 | 1 | -1 | . | .
O=[N+]([O-])c1ccc(Nc2ccccc2)cc1 | 0 | -7 | 1 | 4 | -6 | . | .
CN(C=O)CP(=O)(O)CN(C)C=O | 4 | 13* | 1 | 4 | 13* | -1 | -1
COC(=O)C1=C(c2ccc(F)cc2OCc2ccccc2)C[C@@H]2CC[C@H]1N2C(=O)NCc1ccc(F)cc1 | 4 | -2 | 0 | 6 | 2 | . | .
COc1cccc(-c2ccc3c(c2)C2c4cnnn4-c4ccccc4C(=O)N2CC3)c1 (stereo not given) | -6 | 0 | 0 | -6 | 3 | . | .
CSCCC(c1nnnn1C1CCCCC1)N1CCC(n2c(=O)[nH]c3ccccc32)CC1 (stereo not given) | 6 | 5 | 1 | 9 | 6 | . | .
CCC(=NCc1ccco1)c1c(O)n(C2CCCCC2)c(=O)[nH]c1=O | 3 | 1 | 1 | 1 | 12* | -2 | 21*
O=P(/C(=N/O)N1CCCCC1)(N1CCOCC1)N1CCOCC1 | 4 | 9.6* | 0 | 4 | 4 | 8 | 2
Brc1ccc2c(c1)-n1nncc1CNC2 | -2 | 3 | 1 | -7 | 3 | . | .
COC(=O)C1=C(c2cccc(OCc3ccccc3)c2)C[C@@H]2CC[C@H]1N2C(=O)NC1CCN(Cc2ccccc2)CC1 | 1 | 12* | 1 | -3 | 2 | 1 | 4
CN1CCN(CCOC2c3ccccc3CSc3ccc(Cl)cc32)CC1 (stereo not given) | 3 | 12* | 0 | 7 | 2 | 3 | 3
CC1(C)CN=C(NCc2ccccc2Cl)S1 | 1 | 12* | 0 | -8 | -1 | 0 | 2
COc1ccc(CCNCc2c(OC)ccc3ccccc23)cc1 | 3 | 9.6* | 0 | 5 | 4 | 37* | 2
CC1(C)CC2CCC(O)C2C(CCO)N1 (stereo not given) | -6 | -3 | -1 | -10 | -4 | . | .
O=C(O)CCl | 2 | 5 | 0 | -7 | -11 | . | .
O=P(O)(O)C12CC3CC(CC(C3)C1)C2 | 3 | 13* | 0 | 7 | 9 | -4 | -1
N#CC1c2ccccc2-n2nncc2CN1S(=O)(=O)c1ccccc1 (stereo not given) | 4 | 11* | 0 | 4 | 4 | -7 | -5
Cn1cnc([N+](=O)[O-])c1Sc1ccc([N+](=O)[O-])cc1 | 7 | 9 | 0 | 10 | 11* | 0 | 5
SMILES | ADAM17 inh | PLC-gamma1 inh | proKLK7 act | ADAM10 inh | PLC-beta3 inh | PLCgamma1 ctr | PLCb3 confirm
O=S(=O)(c1ccc(Cl)cc1)N1Cc2ccc(Br)cc2-n2nncc2C1 | -2 | 2 | 1 | -18 | -2 | . | .
CCn1ccnc1CN1CCCC(C(=O)c2cccc(C(F)(F)F)c2)C1 (stereo not given) | 3 | 11* | -1 | 4 | 5 | -5 | -2
COc1cccc(NC2=NCCS2)c1 | -5 | 2 | 1 | -4 | 0 | . | .
CCOC(=O)[C@]12Cc3cc(Cl)ccc3[C@H]1N(C1CCCCC1)C(=O)c1cc(OC)ccc12 | -4 | 1 | 0 | -8 | -1 | . | .
CCOC(=O)[C@]12Cc3c(cc(OC)c(OC)c3OC)[C@H]1N(C1CCCCC1)C(=O)c1ccccc12 | -3 | -3 | 1 | -11 | -4 | . | .
Nc1ncnc2c1ncn2[C@@H]1O[C@H](COP(=O)(O)CP(=O)(O)O)[C@@H](O)[C@H]1O | 3 | 73* | 0 | 5 | 1 | 79* | -2
C=Cn1ccnc1P(=S)(c1ccn(C)c1)c1nccn1C=C | 2 | 14* | 0 | 12 | 5 | -8 | -5
